In the library only some 9.4% were active in any assay of this set; here they are far more common.
Rab9 prom act: activates the Rab9 promoter | Huh7 Rab9 promoter-luciferase reporter, luminescence, 24 h | Potency, µM (series often up to 9.22 µM), inactives show at the highest dose activation, negative = inhibition, actives largely listed as activators | 320,000 tested, 2.8% active; also: % of control where 0% means no effect; nearly all actives have a fitted effect of over 60% in size
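Steps: seed 1500 Huh7 Rab9-luc cells per well, rest 2 h at 37 °C; add compound in DMSO; incubate 24 h; add luciferase reagent, 10 min ambient; read luminescence.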
ELG1 DNA repair: blocks ELG1-dependent DNA repair in HEK293T cells; Potency, µM (top dose mostly 46.1 µM), inactives show at the top dose activity change, negative = inhibition, most hits filed as inhibitors; AID 504467; HEK293T ELG1-luciferase reporter, luminescence, 16 h; DNA damage induced by 5-fluorouridine; 330,000 tested, 2.3% active; also: % is scaled to controls: 0 for no effect and ±100 for the full control effect; nearly all actives have a fitted effect of over 55% in size
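In this reporter screen, reduction of luminescence relative to DMSO vehicle indicated activity. Compounds and 5-fluorouridine were added together to 2,000 cells per well, incubated for 16 hr at 37 °C, then developed with ONE-Glo.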
NPC1 prom act: activators of NPC1 promoter. Huh7 NPC1 promoter luciferase reporter, 24 h. Potency, µM (doses to about 9.22 µM), without a hit: at the top dose activation, most hits filed as activators. 320,000 tested, 2.4% active; also: % of control where 0% means no effect; nearly all actives have a fitted effect of over 60% in size
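In 1536-well qHTS, Huh7 cells harboring an NPC1 promoter–luciferase construct received compound for 24 h; activation was quantified by luminescence following luciferase reagent addition.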
ELG1 genotox: inducers of genotoxicity in HEK293T ELG1-luciferase cells; HEK293T ELG1-luciferase reporter, luminescence, 16 h; Potency, µM (series often up to 46 µM), for inactives: at the top dose activity change, positive = activation, usual class: activators; 330,000 tested, 1.3% active; AID 504466; also: % of control where 0% means no effect; nearly all actives have a fitted effect of over 60% in size
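HEK293T cells expressing luciferase-tagged ELG1 were exposed to compound or DMSO vehicle for 16 hr at 37 °C and 5% CO2. Luciferase activity was then measured with ONE-Glo after 30 min at room temperature.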
SMN2 splice enh: increases expression of the SMN2 splice variant; 210,000 tested, 2.8% active; HEK293 SMN2-luciferase splicing reporter, luminescence, 30-36 h; Potency, µM (highest dose often 46.1 µM), for the others: at the top dose activity change, positive = activation, actives largely listed as activators; also: % of control where 0% means no effect; nearly all actives have a fitted effect of over 55% in size
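qHTS luciferase splicing reporter: luminescence rises when SMN2 exon 7 is included in transfected HEK293 cells. Compound exposure lasted 30-36 h at 37C, with 4.5 mM final sodium butyrate as control, followed by a ONE-Glo read.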
FLuc modulator: counter-screen for miR-21 project: firefly luciferase inhibitors or activators; AID 588342; P08659; purified FLuc, Km substrates, luminescence inhibition; Potency, µM (highest dose often 57.5 µM), inactives show at the top dose activity change, negative = inhibition, most hits filed as inhibitors; 360,000 tested, 6.9% active;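 also: plate controls were vehicle for no effect and reference inhibitor for full effect; nearly all actives have a fitted effect of over 55% in size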
Target sequence (P08659 whole entry, looked up): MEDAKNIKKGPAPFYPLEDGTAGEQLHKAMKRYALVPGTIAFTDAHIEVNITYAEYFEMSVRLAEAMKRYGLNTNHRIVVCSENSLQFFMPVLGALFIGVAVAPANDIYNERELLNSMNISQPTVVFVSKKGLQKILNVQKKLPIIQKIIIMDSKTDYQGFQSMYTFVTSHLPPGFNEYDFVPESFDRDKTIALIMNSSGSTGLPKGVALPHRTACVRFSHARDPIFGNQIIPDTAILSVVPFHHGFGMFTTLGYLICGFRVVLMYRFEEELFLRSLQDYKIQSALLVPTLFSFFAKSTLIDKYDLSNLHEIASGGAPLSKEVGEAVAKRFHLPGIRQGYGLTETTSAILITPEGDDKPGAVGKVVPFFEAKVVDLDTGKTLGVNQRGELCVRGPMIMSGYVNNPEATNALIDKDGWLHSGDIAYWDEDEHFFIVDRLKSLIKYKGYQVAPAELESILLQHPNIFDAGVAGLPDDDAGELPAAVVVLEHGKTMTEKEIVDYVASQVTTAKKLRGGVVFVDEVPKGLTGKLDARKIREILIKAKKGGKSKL
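Purified P. pyralis luciferase (10nM final) with 10uM D-luciferin and 10uM ATP (Km levels) in 50mM Tris acetate pH 7.5, 10mM Mg acetate, 0.01% Tween-20, 0.05% BSA; qHTS 6-point titration, ~60 µM downward; luminescence read.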
* = called active by the depositor; ? = inconclusive; . = no result given; [ ] = dose if it differs, or a comment. Calls follow the shape of the dose curve; as a rule, active = well fitted curve in the direction sought with a large enough effect; inconclusive = small, poorly fitted or top-dose-only effect, or another doubt; inactive = no such curve, though single readings can be large; an effect the other way counts as inactive or inconclusive. Potency is read from the fitted curve at half-maximal effect.

SMILES	Rab9 prom act	ELG1 DNA repair	NPC1 prom act	ELG1 genotox	SMN2 splice enh	FLuc modulator
CC(=O)c1ccccc1NS(=O)(=O)c1cc2c(cc1C)NC(=O)CO2	.	.	.	.	.	-3.2%
O=[N+]([O-])c1nn(-c2ccc3c(c2)OCCO3)n(O)c1=Nc1ccccc1	-37.8%	?	-18.0%	-3.6%	-109.4%	12µM*
Cc1cccc(NC(=O)/C(C#N)=C/c2cccc([N+](=O)[O-])c2)n1	-3.1%	1.6%	-0.2%	-0.8%	.	?
Cc1nc(NC(=O)c2csc3ccccc23)sc1C	1.26µM*	?	?	?	7.94µM*	0.849µM*
Cc1c(C)n(Cc2ccccc2)c2ccc(C(=O)NCC(C)c3ccccc3)cc12 (stereo not given)	.	.	.	.	.	-10.5%
CCc1ccc(OC(C)C(=O)N2CCC(c3nc4ccccc4s3)CC2)cc1 (stereo not given)	.	.	.	.	.	-15.6%
Cn1ncc2c(O/N=C(\N)c3ccc(C(C)(C)C)cc3)ncnc21	-41.4%	?	-43.2%	-22.3%	.	15.1µM*
Cc1cc(/C=C2/NC(=S)NC2=O)c(C)n1-c1cccnc1	?	6.2%	24.3%	20.5%	?	5.36µM*
COc1ccc(N(Cc2cccs2)C(=O)Nc2ccccc2)cc1	.	.	.	.	.	-14.2%
NC(=O)c1ccccc1NC(=O)Nc1cccc(Cl)c1Cl	-3.1%	-1.6%	0.0%	4.8%	4.5%	-12.2%
C(=N\Nc1nc(Nc2ccccc2)nc(Nc2ccccc2)n1)/c1ccncc1	-8.6%	8.4%	-6.7%	0.8%	16.9%	0.2%
Cc1nc(NC(=S)NC(=O)c2ccccc2)sc1C	3.16µM*	?	3.98µM*	?	.	?
COc1ccc(CNC(=O)CCS(=O)(=O)c2cc(Br)cc3c2N(C(=O)C2CC2)CC3)cc1	.	.	.	.	11.0%	2.2%
COc1ccc(C(=O)NCC(c2ccc3c(c2)OCO3)N2CCN(C)CC2)cc1OC (stereo not given)	.	.	.	.	.	1.0%
Cc1nc(N2CCN(C(=O)c3ccco3)CC2)c2oc3ccccc3c2n1	-2.8%	?	-4.6%	-31.8%	-42.0%	-11.9%
CCOc1ccc(C(=O)c2cn(CC(=O)Nc3ccc(F)cc3)c3cc4c(cc3c2=O)OCO4)cc1	.	.	.	.	-0.9%	-6.8%
COc1ccc(-c2noc(CSc3nnc(C)n3-c3ccc(C)cc3)n2)cc1	.	.	.	.	-10.7%	-13.0%
Cc1nc(NC(=O)c2ccccc2)sc1C	1.78µM*	?	1.78µM*	?	.	?
CCOc1ccc(N(C)S(=O)(=O)c2ccc3[nH]cc(C(=O)NCC4CCCO4)c(=O)c3c2)cc1 (stereo not given)	-0.6%	23.1µM*	1.3%	-17.4%	-13.0%	-1.1%
O=C(NC(=S)N1CCCc2ccccc21)c1ccc(Cl)cc1	26.5%	?	14.6%	16.3%	?	6.75µM*
C/C(=N\Nc1ccc(Cl)c(C(=O)O)c1)c1ccc(Br)s1	17.2%	27.0%	19.9%	17.5%	.	?
Cc1ccc(NC(=O)Cn2c(-c3ccc4c(c3)OCO4)cn(-c3ccccc3)c2=O)cc1	.	.	.	.	?	12µM*
Nc1nonc1-c1noc(COc2ccccc2Cl)n1	1.12µM*	?	1.41µM*	5.17µM*	11.2µM*	4.78µM*
CCn1c(COc2cccc(C)c2C)nnc1SCC(=O)N1CCN(c2ccc(OC)cc2)CC1	-15.4%	10.3µM*	-8.6%	-0.5%	-43.2%	-1.8%
CCOC(=O)c1cc2c(ccc3ccccc32)oc1=O	-4.6%	9.1%	-1.3%	4.6%	.	?
SMILES	Rab9 prom act	ELG1 DNA repair	NPC1 prom act	ELG1 genotox	SMN2 splice enh	FLuc modulator
Cc1ccc(-n2cc3c(=O)n(C)c(=O)n(C)c3c2)cc1C	26.9%	12.3%	27.7%	0.5%	2.9%	?
O=C(Nc1cccc(Br)c1)c1cc(-c2ccc3c(c2)OCCO3)on1	.	.	.	.	.	0.675µM*
Cc1cccc(-n2nc(C(=O)c3ccco3)cc(-c3nc4ccccc4[nH]3)c2=N)c1	-4.8%	13µM*	-1.4%	-20.5%	-99.4%	0.5%
COc1ccccc1NC(=O)Nc1ccc(F)c(F)c1	18.4%	-4.0%	12.3%	0.9%	28.3%	16.9µM*
CCOC(=O)C1CCN(C(=O)c2cc(COc3ccc(OC)c4ccccc34)on2)CC1	3.55µM*	?	?	?	.	15.1µM*
Cc1ccc(N=c2c([N+](=O)[O-])nn(-c3ccc(Cl)cc3)n2O)cc1C	1.26µM*	10.4%	1.58µM*	-4.0%	4.2%	-10.4%
CCCC(=O)N1CCN(c2ccc(C(=O)c3ccc(OC)c(Br)c3)cc2F)CC1	-10.8%	?	0.5%	-8.5%	-43.8%	0.2%
O=C(Nc1ccc2[nH]ncc2c1)c1ccccc1	3.16µM*	?	2.82µM*	?	.	13.5µM*
Nc1ccccc1N=Cc1ccc(-c2cccc(Cl)c2)o1	3.16µM*	?	2.82µM*	-5.6%	.	3.01µM*
COCCNC(=S)N/N=C(\C)c1ccccc1OC	-0.9%	-0.6%	6.4%	-0.7%	17.7%	5.2%
COC(=O)c1c(N2C(=O)[C@H]3[C@@H](C2=O)[C@]2(C(=O)Nc4ccc(C)cc42)N2CCC[C@@H]32)sc(C)c1C	-1.5%	8.2µM*	1.1%	9.8%	-7.2%	-3.3%
Cc1ccc(C(=O)/C=C/Nc2ccccc2C(N)=O)cc1	0.316µM*	?	0.631µM*	6.51µM*	0.708µM*	0.135µM*
O=C1CCCCC1Sc1nnc(Nc2ccccc2)s1 (stereo not given)	3.16µM*	?	2.51µM*	?	10µM*	19µM*
CCCCCCOc1ccc(C2C(=O)N(C3CCCCC3)CC(=O)N2CCC)cc1 (stereo not given)	.	.	.	.	.	-0.6%
O=C(CSc1nnc(SCc2ccc(Cl)cc2)s1)N1CCN(C(=O)c2ccco2)CC1	-9.1%	6.9%	0.6%	-1.0%	-7.9%	9.53µM*

Screening data deposited in PubChem by National Center for Advancing Translational Sciences (NCATS).
